Assay outcomes as filed in PubChem.
Many of the other results were omitted from the sample, so hits are more common in it than they were.
TTR transcr act: activators of transthyretin transcription. SH-SY5Y TTR promoter Gaussia luciferase, luminescence; 100% = recombinant luciferase protein wells. activation, % at 16.7 µM. hit rate 1.3% among 92,000;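 active means activation above the mean of all tested compounds plus 3 SD, cut at about 9.5% in these data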;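 further: cells exposed to compounds for one day before reading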
TTR inh HuH7: counter-screen for TTR activators: TTR transcription inhibitors in HuH7 cells | shares compounds with TTR transcr act | HuH7 TTR promoter-Gaussia luciferase reporter, luminescence | inhibition, % at 16.7 µM | hit rate 4% among 1,100 | AID 1117279;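 active means average inhibition above the solvent-only control wells' mean plus 3 SD, cut at about 15% in these data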;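 further: inhibitors lower well luminescence so higher value means more inhibition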
TTR act confirm: human TTR transcription activation, confirmation. shares compounds with TTR transcr act. SHSY5Y TTR promoter Gaussia luciferase, luminescence; 100% = purified Lucia enzyme wells, no cells. activation, % at 16.7 µM. 1,100 tested, under 10 active;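 active means mean activation above a set limit taken from the earlier primary screen, cut at about 11% in these data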
Hits are given with their value; - = inactive.

SMILES	TTR transcr act	others
OC(COC(c1ccc(Cl)cc1)c1ccc(Cl)cc1)CN1CCN(c2ccccn2)CC1 (stereo unspecified)	-
O=C(CN1C(=O)CCSc2ccc(S(=O)(=O)N3CCCC3)cc21)NCc1ccccc1Cl	-
Cc1nnc(SCCn2c(N3CCCCC3)nc3c2c(=O)[nH]c(=O)n3C)s1	-
N=c1c2c(ccn1Cc1ccccc1)Oc1ccc3ccccc3c1C2c1ccccc1 (stereo unspecified)	-
Cc1ccc(-n2c(CNc3cccc(Cl)c3)n[nH]c2=S)cc1	-
C=CCC1c2cccc(C(=O)O)c2C(=O)N1c1ccc(F)cc1 (stereo unspecified)	12	TTR inh HuH7=-;TTR act confirm=-
O=C(Nc1cccc(C(F)(F)F)c1)OC1CC2CC1[C@H]1CCCCN1[C@H]2Cc1ccccc1 (stereo partly specified)	-
Nc1cc(C(=O)N2CCN(c3cccc(Cl)c3)CC2)ccc1N1CC2CC(C1)c1cccc(=O)n1C2 (stereo unspecified)	-
O=C(NCCc1ccccc1)OCc1cn(Cc2ccccc2Cl)nn1	-
CCS(=O)(=O)N1Cc2ccccc2CC1C(=O)Nc1ncc(C)s1 (stereo unspecified)	-
COC(=O)[C@H]1[C@@H](C)N(CCc2cc(OC)c(OC)c(OC)c2)C(=O)N[C@H]1c1ccccc1	-
O=C(Nc1ccc(F)cc1)Nc1nc2ncccn2c1-c1ccc(F)cc1	-
O=C(Nc1ccc(-c2cnco2)cc1)c1ccccc1	14	TTR inh HuH7=-;TTR act confirm=-
C#CCN1CC(N(C)CCOC(=O)c2ccc(C(C)(C)C)cc2)CS1(=O)=O (stereo unspecified)	-
c1cc2c(cc1C1=Nn3c(nnc3C3CCCCC3)SC1)OCO2	9.9	TTR inh HuH7=30.4;TTR act confirm=-
CCCCn1c(SCc2c(C)noc2C)nc2cc(S(N)(=O)=O)ccc21	16	TTR inh HuH7=-;TTR act confirm=-
O=C(NCCc1ccccc1)C1CCN(S(=O)(=O)c2cccc3nonc23)CC1	-
COc1cccc(-c2csc(NC(=O)Nc3ccccc3)n2)c1	-
Cc1ccccc1Nc1nc(N)nc(CSc2nnc(C)n2C)n1	-
C#CCNC(=O)C[C@@H]1C(=O)N(CCc2ccc(Cl)cc2)C2=CCCCC[C@]21C(=O)OC	-
COc1ccc(NC(=O)CSCc2ccc(C#N)cc2)c(OC)c1	-
O=S(=O)(N[C@H]1CCCC[C@@H]1N1CCOCC1)c1ccc(Cl)cc1	-
COc1ccc(CCNC(=O)c2ccc(OC)c(OC)c2)cc1OC	-
COc1ccc(C2(C)NC(=O)N(CC(=O)Nc3ccc4c(c3)OCO4)C2=O)cc1OC (stereo unspecified)	15	TTR inh HuH7=-;TTR act confirm=-
COC(=O)c1ccc(NC(=O)CN2CCN(CCO)CC2)cc1	-
SMILES	TTR transcr act	others
O=C(CN1CCOCC1)Nc1ccc(-c2nc3ccccc3[nH]2)cc1	-
CCOC(=O)COc1ccc2c3c(c(=O)oc2c1C)CCC3	-
COc1ccccc1NC(=O)CSc1nc(=O)n2cc(C)ccc2n1	12	TTR inh HuH7=-;TTR act confirm=-
Cc1cccc(NC(=O)CSc2c3c(nc4ccccc24)CCC3)n1	-
Cn1c2ccccc2c(=O)c2c(=O)n(Cc3ccco3)c(-c3ccc(F)cc3)nc21	-
CC(=O)N1CC(=O)N(c2ccccc2)C1=O	-
Cc1noc(C)c1COc1cccc(C(=O)OCCOc2ccc(F)cc2)c1	11.5	TTR inh HuH7=-;TTR act confirm=-
Cn1c(=O)c2c(nc(NCc3ccc4c(c3)OCO4)n2Cc2ccc(F)cc2)n(C)c1=O	-
CC(=O)c1ccc(NC(=O)C(C)OC(=O)C2CC(=O)N(c3ccc4c(c3)OCCO4)C2)cc1 (stereo unspecified)	-
C[C@@H]1CN([C@@H](C)CO)C(=O)c2cccc(NC(=O)Nc3cccc4ccccc34)c2O[C@H]1CN(C)S(=O)(=O)c1ccc2c(c1)OCCO2	-
COc1ccccc1Cn1nc(C(=O)O)c2ccccc2c1=O	-
COc1ccccc1CC(NC(C)=O)C(=O)NC1CCN(C(=O)Nc2ccc(F)cc2)CC1 (stereo unspecified)	-
O=C(Cc1ccccc1)Nc1cccc(-c2nnc(-c3ccco3)o2)c1	-
Cc1ccc(S(=O)(=O)C2CCN(c3nc(-c4cccs4)nc4ccccc34)CC2)cc1	-
Cc1ccc(NC(=O)OC2CC3CC2[C@H]2CCCCN2[C@H]3C)cc1 (stereo partly specified)	-
CCOc1ccccc1NC(=O)C1CCCN1S(=O)(=O)c1ccc2c(c1)C(C)(C)C(=O)N2C (stereo unspecified)	12	TTR inh HuH7=-;TTR act confirm=-
CC(C)(C)c1ccc(C(=O)Nc2cc(Cl)c(F)cc2C(=O)O)cc1	-
O=C(C[C@H]1C[C@@H]2c3cc(NC(=O)c4ccc5c(c4)OCO5)ccc3O[C@@H]2[C@H](CO)O1)NCc1cc(F)ccc1F	17.1	TTR inh HuH7=-;TTR act confirm=-
COC(=O)[C@]12C[C@H](CC(=O)NCc3ccc(OC)c(OC)c3)C(=O)N(Cc3ccco3)C1=C[C@H](C1CCCC1)O[C@@H]2C	-
CCOC(=O)[C@]12CCCC3=C1N(CCC3)C(=O)[C@@H](CC(=O)NCC1CCCCC1)C2	-
C=CCNC(=S)/C(=C(\[O-])c1ccc(Cl)cc1)[n+]1ccccc1	-
COc1ccc(NC(=O)CCCCCN2C(=O)[C@@H]3Cc4ccccc4CN3C2=O)cc1Cl	-
O=C(Nc1ccccc1)N(CCCN1CCOCC1)Cc1cc2cc3c(cc2[nH]c1=O)OCCO3	-
O=C(CN1C(=O)NC2(CCCC2)C1=O)NC(c1ccccc1)c1ccccc1	-
CCN(CC)S(=O)(=O)c1ccc2c(c1)nc(SC(C)C(=O)NCC1CCCO1)n2CC (stereo unspecified)	-
SMILES	TTR transcr act	others
O=c1[nH]n(CCO)c(=O)c2cccnc12	-
NC(=O)c1cc([N+](=O)[O-])ccc1NCc1ccc(C(=O)O)cc1	-
COc1ccc(S(=O)(=O)Nc2ccc(C)cn2)cc1	14	TTR inh HuH7=-;TTR act confirm=-
O=c1cc(N2CCN(c3cccc(Cl)c3Cl)CC2)[nH]c(=O)n1C1CCCCC1	-
COc1ccc2[nH]c3c(c2c1)CCN[C@]31C(=O)N(Cc2cn(Cc3ccccc3)nn2)c2ccc(F)cc21	-
C=CCC[C@@H](Cc1ccc(F)cc1)C(=O)OC[C@@H](Cc1ccccc1)NC(=O)[C@H](CC=C)CC(=O)NCCO	-
O=C(Nc1cccc(Cl)c1)OCCN1CCCC12CCC(c1ccccc1)CC2 (stereo unspecified)	-
CN(Cc1ccccc1)C(=O)OCc1cn(Cc2cccc(F)c2)nn1	-
CC(=O)N/C(=C\c1ccccc1)C(=O)OCC(=O)NC(=O)c1ccccc1	15.0	TTR inh HuH7=-;TTR act confirm=-
O=C(Nc1ccc(F)cc1)OCc1cn(Cc2ccccc2F)nn1	-
Cc1ccccc1-c1nc(CSc2nc3c(c(=O)[nH]2)CCC3)c(C)o1	-
COC(=O)[C@]12C[C@H](CC(=O)NCC34CC5CC(CC(C5)C3)C4)C(=O)N(CCc3ccc(OC)c(OC)c3)C1=C[C@H](COCc1ccccc1)O[C@@H]2C	-
CCCOc1cccc(C2/C(=C(/O)c3ccc(OC)cc3)C(=O)C(=O)N2CCN(C)C)c1 (stereo unspecified)	-
O=C(N/N=C/c1cccnc1)c1ccco1	-
O=C(C[C@H]1C[C@H]2c3cc(NC(=O)CC4CC4)ccc3O[C@H]2[C@H](CO)O1)NCc1ccccc1F	-
O=C(CSc1cccc[n+]1[O-])c1cc(Cl)ccc1Cl	9.9	TTR inh HuH7=-;TTR act confirm=-
O=C(Cn1ccc(C(F)(F)F)n1)N/N=C/c1cccs1	-
Cc1cccc(C)c1Oc1nc(-c2ccccc2)ncc1S(=O)(=O)c1ccccc1	26.5	TTR inh HuH7=-;TTR act confirm=-
CCOC(=O)N/N=C\c1sccc1C	-
CCOC(=O)Cn1c(=O)oc2cc(S(=O)(=O)N3CCN(c4ccccn4)CC3)ccc21	-
NC(=O)C1CCN(c2ncc(Br)s2)CC1	-
